Bioassay records from PubChem BioAssay.
dFosB act-1 – activators of mouse delta FosB homodimer; P13346; purified delta FosB, TAMRA-CDK5 oligo fluorescence polarization; percent of positive-control signal above neutral wells; activation, % at 25 µM; hit rate 0.99% among 340,000;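 active = mean activation above about 17%, with every replicate also reaching it, limit read from the data, passing the limit was not always enough; inconclusive = only one of the two conditions met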
Efa HMGR inh – E. faecalis class II HMG-CoA reductase inhibition; purified E. faecalis HMGR, NADPH absorbance 340 nm kinetic; inhibition, % at 10 µM; hit rate 0.41% among 190,000; AID 1066;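 active = inhibition above a set limit, the median over all tested compounds plus 3 SD, cut at about 9.5% in these data; inconclusive = no clear call, values can overlap the other calls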;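 also: enzyme runs in reverse so mevalonate oxidation gives rising NADPH absorbance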
14-3-3 Bad PPI – disrupts binding of bovine 14-3-3 zeta to phospho-Bad peptide; TR-FRET 14-3-3zeta/Dy647-pBad peptide displacement, 1 h; P63103; inhibition, % at 21.7 µM; hit rate 0.71% among 220,000; AID 781;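 active = inhibition above about 70%, limit read from the data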
Target sequence (P63103 whole entry, looked up): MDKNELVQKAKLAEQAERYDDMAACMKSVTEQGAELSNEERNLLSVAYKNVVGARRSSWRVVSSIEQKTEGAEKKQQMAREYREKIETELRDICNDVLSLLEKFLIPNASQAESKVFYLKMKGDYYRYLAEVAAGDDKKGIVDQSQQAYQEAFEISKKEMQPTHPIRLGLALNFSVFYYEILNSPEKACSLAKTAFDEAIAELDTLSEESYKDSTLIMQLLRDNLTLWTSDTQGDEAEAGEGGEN
p47phox inh – p47phox (human) inhibition; P14598; p47phox/p22phox peptide binding, fluorescence polarization, 2 h; inhibition, % at 24.7 µM; hit rate 0.53% among 220,000; AID 1274;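 active = inhibition above about 30%, limit read from the data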
dFosB act-2 – activators of mouse delta FosB homodimer DNA binding; shares compounds with dFosB act-1; purified delta FosB, TAMRA-CDK5 oligo fluorescence polarization; normalised: neutral wells 0, positive control 100; activation, % at 24.9 µM; 2,400 tested, under 10 active; AID 588690;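 active = highest replicate activation at or above 34% and every replicate reaching that threshold; inconclusive = meets only one of the two criteria; inactive = meets neither criterion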;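 also: higher polarization means more probe DNA bound by delta FosB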
Numbers stand for hits; 0 = inactive; ? = inconclusive; - = no result shown. Hits are enriched below; roughly 1.9% of the tested compounds scored in any of these assays.

SMILES	dFosB act-1	Efa HMGR inh	14-3-3 Bad PPI	p47phox inh	dFosB act-2
CC(C)CNC(=O)c1ccccc1NC(=O)CN(c1ccc2c(c1)OCCO2)S(C)(=O)=O	0	0	0	0	-
O=C(CSc1nc2ccccc2[nH]1)NCc1ccc2c(c1)OCO2	0	0	0	0	-
Cc1ccc(C(=O)Nc2c(N)nc(SCC(=O)Nc3cc(C)on3)[nH]c2=O)cc1	25.6	-	-	-	0
CCOC(=O)N1CCN(C(=O)c2ccc3c(c2)N=C(CC)c2cc(C)ccc2S3)CC1	0	-	-	-	-
Cn1nc(C(=O)Nc2ccc(Br)cc2)cc1C(=O)Nc1ccc(Br)cc1	40.0	-	-	-	0
CCCCCCC(=O)N1C/C=C\C(c2ccc(OC)cc2)N(Cc2ccc(F)cc2)C(=O)C1 (stereo not drawn)	0	-	0	0	-
O=C(/C=C/c1cccs1)Nc1cccc(NC(=O)/C=C/c2cccs2)n1	21.2	0	0	0	0
CN1C(=O)C(O)(CC(=O)c2cccs2)c2ccccc21 (stereo not drawn)	0	0	0	0	-
COc1ccc(/C=C2\SC(=O)N(CCC(=O)Nc3ccc(S(=O)(=O)Nc4nccs4)cc3)C2=O)cc1	86	0	0	0	0
Cc1c(-c2nc(N)nc(Nc3ccccc3F)n2)oc2ccccc12	0	0	0	0	-
COc1cc(-c2cc(C(=O)Nc3cccc(S(=O)(=O)N(C)C)c3)c3ccccc3n2)cc(OC)c1OC	41	-	-	-	0
Cc1ccsc1C1C(C#N)=C(N)OC2=C1C(=O)CCC2 (stereo not drawn)	0	0	0	0	-
Cc1ccc(C(=O)COC(=O)c2ccc3c(c2)C(=O)N(c2cccc4ncccc24)C3=O)cc1	49	0	88	84	0
CCOc1ccc2nc(NC(=O)c3ccc(OC)c(S(=O)(=O)N4CCOCC4)c3)sc2c1	26.5	0	0	0	0
O=C(COc1ccccc1)Nc1nc2cc3c(cc2s1)OCO3	27.7	-	-	-	0
CCOc1ccccc1NC(=O)Cn1nnc(C(=O)NCc2ccco2)c1N	28.2	0	0	0	0
Cc1ccc(-c2nnn(CC(=O)NC3CCCc4ccccc43)n2)cc1 (stereo not drawn)	25	0	0	0	0
COc1ccccc1N(CC(=O)NCc1ccc(F)cc1)C(=O)CCC(=O)Nc1nccs1	0	-	-	-	-
CC[C@@H](C)[C@@H]1CN([C@@H](C)CN2CCC[C@H]2CN2C(N)=NC[C@@H]2Cc2ccccc2)C(=N)N1CCc1ccc(Cl)c(Cl)c1	23	-	-	-	0
CN(Cc1ccc(F)cc1)C(=O)c1cccc(OC2CCN(C3CCCC3)CC2)c1	0	0	0	0	-
Cc1cc(C)n(CC(=O)NNC(=O)CCCOc2ccc(Cl)c(C)c2)n1	21	-	-	-	0
COc1ccc(S(=O)(=O)N2CCCCCC2)cc1C(=O)N(C)CC(=O)Nc1c(Cl)cccc1Cl	0	-	-	-	-
COc1ccc(Cn2nnnc2C(c2ccccc2OC)N2CCC(C(N)=O)CC2)cc1 (stereo not drawn)	0	0	0	0	-
Cc1cccc(NC(=O)CN2C(=O)S/C(=C\c3ccccn3)C2=O)c1	41	0	0	0	0
CCN(CC)S(=O)(=O)c1ccc(NC(=O)c2ccc(Sc3nncn3C)c([N+](=O)[O-])c2)cc1	0	0	0	0	-
SMILES	dFosB act-1	Efa HMGR inh	14-3-3 Bad PPI	p47phox inh	dFosB act-2
O=C(NCc1ccco1)Nc1cccs1	0	0	0	0	-
Cc1cc([N+](=O)[O-])ccc1NC(=O)Nc1ccc(F)cc1F	24	0	0	0	0
COc1ccc(C(=O)Nc2ccc(-c3nnn(CC(=O)NCc4ccco4)n3)cc2)cc1	46.4	-	0	0	0
Cc1ccc(NC(=O)C(=O)NCCN2CCN(S(C)(=O)=O)CC2)cc1	0	0	0	0	-
O=C(Cn1nnc(-c2ccccc2F)n1)Nc1cccc2ncccc12	26	0	0	0	0
S=C(CN1CCCC1=S)NCCc1ccccc1	0	-	0	0	-
CCOC(=O)N1CCC(NC(=O)c2cc(C(=O)NCc3cccc(Cl)c3)ccc2CO)CC1	0	0	0	0	-
O=C(CSc1nnc(-c2ccco2)o1)Nc1cccc([N+](=O)[O-])c1	41	-	-	-	0
Nc1nonc1-n1nnc(C(=O)N/N=C/c2ccc(O)cc2)c1COc1ccc(F)cc1	0	-	0	0	-
CCCc1cc(=O)[nH]c(SCC(=O)Nc2ccc(OCc3ccccc3)cc2)n1	28.0	-	-	-	0
Cc1ccc(CNC(=O)Cn2nnc(C(=O)Nc3cc(C)ccc3C)c2N)cc1	35.6	-	-	-	0
COc1ccccc1/C=N/NC(=O)c1cccc2ccccc12	37	-	-	-	0
